Where “and” joins values, the source holds several entries; their conditions need not be identical. Equal values may be shown once. Records with an inconclusive call do not appear. Where a call stands in place of a potency, no number is given. More than one record can exist for a structure, and the calls need not agree. Calls of active or inactive are those of the source. Unless noted, calls come from the whole dose curve; as a rule, active = well fitted curve in the direction sought with a large enough effect in the repeat runs; inconclusive = weak or mixed curves; inactive = no such curve, though single readings can be large; an effect the other way counts as inactive or inconclusive. Starred links: 1 amine or outer side, 2 acyl side, 3 side chain; linkers in the order of their positions; H or OH if unused. Positions of bridges follow the written chain, without caps; N, C: chain ends. Non-standard residues stand in square brackets, D forms with d. Residues, ends and D or L forms follow the SMILES beside them. Chains are numbered I, II in the order given. Actinocin(9to1) = Cc1c2oc3c(C)ccc(C(=O)[*:1])c3nc-2c(C(=O)[*:2])c(N)c1=O; NMeV = CN[C@H](C(=O)O)C(C)C; Sar = CNCC(=O)O
Key:
[1] = qHTS assay to identify small molecule antagonists of the sonic hedgehog signaling (Shh) pathway (AID 1259369; calls by dose curve; note: nearly all actives have a fitted effect of over 45% in size; note: potency is the fitted concentration of half-maximal effect)
In short: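 Cells are plated and held 4hr at 37 C, compounds (DMSO) are pinned in, conditioned medium is added to stimulate the pathway, and after 24hr luciferase reagent is added for 30min before luminescence is read.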

[2] = target: Estrogen receptor beta (Homo sapiens) (UniProt Q92731); assay: qHTS assay to identify small molecule agonists of the estrogen receptor beta (ER-beta) signaling pathway (AID 1259377; active = well fitted activation curve with a large enough effect in the signal ratio in the repeat runs, not every such curve was filed as active; the % refers to the signal ratio)
Sequence of Estrogen receptor beta (Homo sapiens) (Q92731 whole entry, looked up): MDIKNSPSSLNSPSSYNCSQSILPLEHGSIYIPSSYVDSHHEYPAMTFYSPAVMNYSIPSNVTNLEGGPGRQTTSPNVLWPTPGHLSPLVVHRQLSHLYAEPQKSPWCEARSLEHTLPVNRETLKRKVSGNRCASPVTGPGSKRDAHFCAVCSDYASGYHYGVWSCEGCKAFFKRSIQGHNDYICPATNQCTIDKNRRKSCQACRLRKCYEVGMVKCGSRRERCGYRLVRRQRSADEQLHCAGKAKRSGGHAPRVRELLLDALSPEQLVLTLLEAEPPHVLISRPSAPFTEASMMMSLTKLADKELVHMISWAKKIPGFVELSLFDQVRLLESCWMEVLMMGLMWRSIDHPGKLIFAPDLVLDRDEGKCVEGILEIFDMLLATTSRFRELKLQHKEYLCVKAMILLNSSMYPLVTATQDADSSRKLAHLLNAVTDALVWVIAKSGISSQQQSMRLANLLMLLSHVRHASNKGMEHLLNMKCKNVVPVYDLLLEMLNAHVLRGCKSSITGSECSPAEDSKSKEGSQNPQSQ
In short: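 ER-beta-UAS-bla HEK293T (GripTite) cells carrying a UAS-driven beta-lactamase reporter, in medium with 2% charcoal-stripped FBS, were exposed to compounds for 16 hr at 37C; LiveBLAzer B/G FRET substrate was then added and fluorescence read after 2 hours at room temperature.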

[3] = target: Estrogen receptor beta (Homo sapiens) (UniProt Q92731); assay: qHTS assay to identify small molecule antagonists of the estrogen receptor beta (ER-beta) signaling pathway (AID 1259378; active = well fitted inhibition curve with a large enough effect in the signal ratio in the repeat runs, not every such curve was filed as active; the % refers to the signal ratio; note: potency is the fitted concentration of half-maximal effect)
In short: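 ER-beta-UAS-bla HEK293T (GripTite) cells in 2% charcoal-stripped FBS medium were preincubated 6 hr at 37C, dosed with compound, then stimulated with 1 nM E2 (final) for 16 hr; beta-lactamase reporter read by B/G FRET fluorescence after 2 hr substrate loading.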

[4] = qHTS assay to identify small molecule agonists of the androgen receptor (AR) signaling pathway in the presence of an antagonist - cell viability counter screen (AID 1259379); note: nearly all actives have a fitted effect of over 25% in size; note: potency is the fitted concentration of half-maximal effect;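 for activity change, negative = cytotoxicity: MDA-kb2 human breast cancer cells carrying an MMTV luciferase reporter; series mostly up to about 92 µM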
In short: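 Cytotoxicity is assessed by CellTiter-Fluor in MDA-kb2 cells carrying an MMTV-driven luciferase reporter. Cells receive 3.0uM nilutamide plus compounds at 15 concentrations and incubate 16 hr at 37C without CO2 before fluorescence reading.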

[5] = qHTS assay to identify small molecule agonists of the estrogen receptor beta (ER-beta) signaling pathway - cell viability counter screen (AID 1259380); note: nearly all actives have a fitted effect of over 30% in size; note: potency is the fitted concentration of half-maximal effect
In short: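 Cytotoxicity is measured in parallel with the reporter screen: after 16 hr compound exposure at 37C and a 2 hr LiveBLAzer step, CellTiter-Glo is added to the same ER-beta-UAS-bla HEK293T wells and luminescence read after 30 min.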

[6] = qHTS assay to identify small molecule antagonists of the estrogen receptor beta (ER-beta) signaling pathway - cell viability counter screen (AID 1259382); note: series mostly up to about 92 µM; nearly all actives have a fitted effect of over 55% in size
In short: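 Cytotoxicity counter screen multiplexed with the beta-lactamase antagonist assay: GripTite HEK293T ER-beta-bla cells were treated 16 hr with test chemicals in the presence of 1nM 17-beta-estradiol, and viability was measured by CellTiter-Glo.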

[7] = target: Estrogen receptor (Homo sapiens) (UniProt P03372); assay: qHTS assay to identify small molecule agonists of the estrogen receptor alpha (ER-alpha) signaling pathway in the presence of an antagonist (AID 1259383; calls by dose curve; note: top concentration of the series differs between compounds; nearly all actives have a fitted effect of over 15% in size)
Sequence of Estrogen receptor (Homo sapiens) (P03372 whole entry, looked up): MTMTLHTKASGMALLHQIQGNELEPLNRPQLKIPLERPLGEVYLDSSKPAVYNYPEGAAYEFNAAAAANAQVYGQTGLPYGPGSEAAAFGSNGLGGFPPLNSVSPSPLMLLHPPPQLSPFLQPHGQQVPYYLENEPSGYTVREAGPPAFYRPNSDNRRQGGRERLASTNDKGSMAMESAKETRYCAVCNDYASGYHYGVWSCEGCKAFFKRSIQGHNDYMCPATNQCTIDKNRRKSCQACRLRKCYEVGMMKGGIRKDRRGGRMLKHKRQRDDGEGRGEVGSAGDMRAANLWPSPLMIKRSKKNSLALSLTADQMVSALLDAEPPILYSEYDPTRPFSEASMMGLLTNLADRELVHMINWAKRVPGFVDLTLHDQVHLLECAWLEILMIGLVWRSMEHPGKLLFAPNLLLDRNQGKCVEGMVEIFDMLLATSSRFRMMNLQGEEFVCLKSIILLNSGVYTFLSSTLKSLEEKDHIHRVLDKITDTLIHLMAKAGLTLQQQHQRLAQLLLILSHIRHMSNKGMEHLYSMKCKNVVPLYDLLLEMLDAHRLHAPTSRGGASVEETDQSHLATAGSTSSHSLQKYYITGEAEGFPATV
In short: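 Agonist-mode confirmation in the presence of the ER antagonist ICI-182,780 at 10.0nM final. Breast-derived VM7Luc4E2 reporter cells were exposed to compounds for 22hr, and ERE-driven luciferase was quantified by luminescence.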

[8] = qHTS assay to identify small molecule agonists or antagonists of the thyroid stimulating hormone receptor (TSHR) signaling pathway - wild type cell line counter screen (AID 1259384; calls by dose curve)
In short: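 Wild-type HEK293 cells were plated 18 h at 37 C/5% CO2, pin-dosed with compound plus Ro20-1724 medium, held 30 min at room temperature, then given cAMP-d2 and anti-cAMP-cryptate; fluorescence was read after 1 h. Fifteen concentrations, triplicate.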

[9] = qHTS assay to identify small molecule agonists of the estrogen receptor alpha (ER-alpha) signaling pathway in the presence of an antagonist - cell viability counter screen (AID 1259386);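 note: cells exposed to compounds for 22 h at 37 °C before the viability read; nearly all actives have a fitted effect of over 30% in size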; note: potency is the fitted concentration of half-maximal effect; for activity change, negative = cytotoxicity: series mostly up to about 92 µM
In short: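 Cytotoxicity was measured in parallel with the ERE-luciferase agonist screen, in the same wells. The cells were VM7Luc4E2, which endogenously express ER-alpha, and treatment was with compounds plus 10.0nM ICI-182,780 for 22hr.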

[10] = target: Progesterone receptor (Homo sapiens) (UniProt P06401); assay: qHTS assay to identify small molecule agonists of the progesterone receptor (PR) signaling pathway (AID 1346784; calls by dose curve; note: nearly all actives have a fitted effect of over 30% in size; note: potency is the fitted concentration of half-maximal effect)
Sequence of Progesterone receptor (Homo sapiens) (P06401 whole entry, looked up): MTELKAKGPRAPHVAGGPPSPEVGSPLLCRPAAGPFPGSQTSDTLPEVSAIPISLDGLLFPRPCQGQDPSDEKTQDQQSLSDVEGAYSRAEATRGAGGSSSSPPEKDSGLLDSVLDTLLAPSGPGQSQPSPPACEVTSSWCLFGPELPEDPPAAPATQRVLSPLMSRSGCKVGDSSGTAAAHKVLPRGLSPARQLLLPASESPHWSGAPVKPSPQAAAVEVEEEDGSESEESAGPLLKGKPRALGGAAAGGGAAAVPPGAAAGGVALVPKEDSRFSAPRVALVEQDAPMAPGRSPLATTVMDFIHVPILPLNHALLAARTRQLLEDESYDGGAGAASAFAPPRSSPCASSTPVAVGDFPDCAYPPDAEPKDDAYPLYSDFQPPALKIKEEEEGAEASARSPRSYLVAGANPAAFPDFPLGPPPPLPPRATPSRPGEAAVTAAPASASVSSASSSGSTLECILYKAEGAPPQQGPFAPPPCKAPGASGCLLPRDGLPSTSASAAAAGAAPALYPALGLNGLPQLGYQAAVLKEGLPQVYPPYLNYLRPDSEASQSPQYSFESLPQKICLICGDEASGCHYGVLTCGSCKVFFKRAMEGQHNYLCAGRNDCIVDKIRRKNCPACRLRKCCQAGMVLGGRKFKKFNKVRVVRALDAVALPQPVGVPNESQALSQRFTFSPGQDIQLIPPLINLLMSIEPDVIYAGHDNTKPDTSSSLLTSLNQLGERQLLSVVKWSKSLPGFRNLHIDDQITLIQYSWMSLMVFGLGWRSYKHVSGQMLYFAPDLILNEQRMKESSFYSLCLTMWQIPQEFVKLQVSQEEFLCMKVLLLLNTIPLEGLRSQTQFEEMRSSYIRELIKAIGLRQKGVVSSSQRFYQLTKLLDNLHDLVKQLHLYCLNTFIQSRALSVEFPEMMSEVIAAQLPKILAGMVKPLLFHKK
In short: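 PR-UAS-bla HEK 293T cells carrying a UAS-driven beta-lactamase reporter were seeded in medium with 2% charcoal-stripped FBS, preincubated 6 hr at 37C, then exposed to compounds in DMSO for 16 hr; agonism was read by LiveBLAzer B/G FRET fluorescence.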

[11] = target: Progesterone receptor (Homo sapiens) (UniProt P06401); assay: qHTS assay to identify small molecule antagonists of the progesterone receptor (PR) signaling pathway (AID 1346795; active = well fitted inhibition curve with a large enough effect in the signal ratio in the repeat runs, not every such curve was filed as active; the % refers to the signal ratio; note: potency is the fitted concentration of half-maximal effect)
In short: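 PR-UAS-bla HEK293T cells carrying a UAS-driven beta-lactamase reporter were plated in medium with 2% charcoal-stripped FBS and rested 6 hr at 37C. Compounds were added with 1 nM R5020 (final) for 16 hr, then FRET substrate loaded 2 hr at room temperature.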

[12] = qHTS assay to identify small molecule antagonists of the progesterone receptor (PR) signaling pathway - cell viability counter screen (AID 1346798); note: series mostly up to about 92 µM; nearly all actives have a fitted effect of over 50% in size
In short: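 PR-UAS-bla HEK293T cells in medium with 2% charcoal-stripped FBS were treated with compounds plus R5020 for 16 hr at 37C. Cell viability was then read by CellTiter-Glo luminescence after 30 min at room temperature in the same wells.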

[13] = qHTS assay to identify small molecule antagonists of the TGF-beta/Smad signaling pathway - cell viability counter screen (AID 1346824); note: nearly all actives have a fitted effect of over 50% in size
In short: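 SBE-bla HEK 293T cells were plated overnight at 37 C, then given compounds in DMSO plus TGF-beta1 (added as 0.25 ng/mL solution) for 5 hr. After the bla read, CellTiter-Glo was added to the same wells and luminescence read after 30 min at room temperature.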

[14] = qHTS assay to identify small molecule agonists of the TGF-beta/Smad signaling pathway - cell viability counter screen (AID 1346829); note: top concentration of the series differs between compounds; nearly all actives have a fitted effect of over 45% in size
In short: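 HEK 293T SBE-bla line, 5 hr compound exposure at 37 C, multiplexed CellTiter-Glo viability read by luminescence.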

[15] = qHTS assay to identify small molecule agonists of the TGF-beta/Smad signaling pathway (AID 1346859; active = well fitted activation curve with a large enough effect in the signal ratio in the repeat runs, not every such curve was filed as active; the % refers to the signal ratio; note: series mostly up to about 77 µM)
In short: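 HEK 293T cells stably carrying a beta-lactamase reporter driven by the Smad binding element were seeded overnight, exposed to DMSO-dissolved compounds for 5 hr at 37 C, 5% CO2, then loaded with FRET substrate for 2 hr at room temperature.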

[16] = target: Thyrotropin-releasing hormone receptor (Homo sapiens) (UniProt P34981); assay: qHTS assay to identify small molecule antagonists of the thyrotropin-releasing hormone receptor (TRHR) signaling pathway (AID 1346877; active = well fitted inhibition curve with a large enough effect in the repeat runs, not every such curve was filed as active; note: series mostly up to about 51 µM)
Sequence of Thyrotropin-releasing hormone receptor (Homo sapiens) (P34981 whole entry, looked up): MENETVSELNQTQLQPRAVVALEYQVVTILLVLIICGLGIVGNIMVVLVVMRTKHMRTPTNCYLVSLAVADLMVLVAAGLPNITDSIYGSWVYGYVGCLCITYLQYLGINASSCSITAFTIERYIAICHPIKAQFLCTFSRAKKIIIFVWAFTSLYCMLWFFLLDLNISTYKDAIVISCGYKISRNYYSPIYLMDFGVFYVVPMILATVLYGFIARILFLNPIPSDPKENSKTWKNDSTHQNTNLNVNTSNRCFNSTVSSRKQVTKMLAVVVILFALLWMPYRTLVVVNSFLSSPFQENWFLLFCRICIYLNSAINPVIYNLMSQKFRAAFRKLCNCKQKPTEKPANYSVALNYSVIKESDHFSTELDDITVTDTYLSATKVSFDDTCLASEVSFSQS
In short: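 Antagonism is measured as suppression of the calcium response to 1 nM TRH in TRHR-HEK293 cells that have been dye-loaded for 2 h at 37 °C after overnight plating. Each compound is tested at 15 concentrations in triplicate.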

[17] = target: Thyrotropin-releasing hormone receptor (Homo sapiens) (UniProt P34981); assay: qHTS assay to identify small molecule agonists of the thyrotropin-releasing hormone receptor (TRHR) signaling pathway (AID 1346891; calls by dose curve; note: series mostly up to about 58 µM)
In short: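 TRHR-expressing HEK293 cells were plated 18 h at 37 °C/5% CO2, loaded with calcium dye 2 h at 37 °C, then given compound in DMSO; fluorescence was read kinetically for 3 min at 1 s intervals.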

[18] = target: Androgen receptor (Homo sapiens) (UniProt P10275); assay: qHTS assay to identify small molecule agonists of the androgen receptor (AR) signaling pathway in the presence of an antagonist (AID 1259381; calls by dose curve; note: nearly all actives have a fitted effect of over 15% in size)
Sequence of Androgen receptor (Homo sapiens) (P10275 whole entry, looked up): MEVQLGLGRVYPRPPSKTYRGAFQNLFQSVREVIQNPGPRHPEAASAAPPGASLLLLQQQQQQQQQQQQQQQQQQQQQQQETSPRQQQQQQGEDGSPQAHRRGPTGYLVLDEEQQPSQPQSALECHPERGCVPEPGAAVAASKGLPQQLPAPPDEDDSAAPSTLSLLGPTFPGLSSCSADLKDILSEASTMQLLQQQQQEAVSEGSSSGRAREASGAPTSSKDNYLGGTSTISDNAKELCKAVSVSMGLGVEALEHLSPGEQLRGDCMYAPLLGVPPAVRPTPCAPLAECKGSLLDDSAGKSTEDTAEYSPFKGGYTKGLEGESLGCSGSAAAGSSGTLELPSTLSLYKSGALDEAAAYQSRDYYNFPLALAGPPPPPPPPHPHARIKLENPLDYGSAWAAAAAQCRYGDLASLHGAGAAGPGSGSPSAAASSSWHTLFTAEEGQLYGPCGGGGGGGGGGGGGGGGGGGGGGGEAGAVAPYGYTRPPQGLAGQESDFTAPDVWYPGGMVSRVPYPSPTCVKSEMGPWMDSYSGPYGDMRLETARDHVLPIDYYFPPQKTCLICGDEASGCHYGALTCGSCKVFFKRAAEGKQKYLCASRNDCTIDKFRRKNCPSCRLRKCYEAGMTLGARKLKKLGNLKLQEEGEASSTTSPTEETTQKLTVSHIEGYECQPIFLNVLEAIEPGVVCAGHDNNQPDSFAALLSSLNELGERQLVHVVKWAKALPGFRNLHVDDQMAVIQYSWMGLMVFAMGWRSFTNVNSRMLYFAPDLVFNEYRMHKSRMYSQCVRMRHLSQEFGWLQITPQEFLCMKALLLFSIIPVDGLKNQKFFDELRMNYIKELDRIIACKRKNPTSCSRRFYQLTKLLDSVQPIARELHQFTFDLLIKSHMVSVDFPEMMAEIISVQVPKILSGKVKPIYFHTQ
In short: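 Agonist-mode confirmation screen: human MDA-kb2 cells stably expressing luciferase under an MMTV promoter bearing AR and GR response elements, co-treated with 3.0uM nilutamide (final). Luminescence measured after 16hr compound incubation.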

[19] = qHTS assay to identify small molecule agonists of the progesterone receptor (PR) signaling pathway - cell viability counter screen (AID 1346799; calls by dose curve; note: nearly all actives have a fitted effect of over 45% in size; note: potency is the fitted concentration of half-maximal effect)
In short: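 PR-UAS-bla HEK293T cells, 3,000 per well in medium with 2% charcoal-stripped FBS, were preincubated 6 hr at 37C, then exposed to compounds for 16 hr; viability was read as CellTiter-Glo luminescence after 30 min at room temperature.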

[20] = target: Thyrotropin receptor (Homo sapiens) (UniProt P16473); assay: qHTS assay to identify small molecule antagonists of the thyroid stimulating hormone receptor (TSHR) signaling pathway (AID 1259385; calls by dose curve; note: nearly all actives have a fitted effect of over 20% in size; note: potency is the fitted concentration of half-maximal effect)
Sequence of Thyrotropin receptor (Homo sapiens) (P16473 whole entry, looked up): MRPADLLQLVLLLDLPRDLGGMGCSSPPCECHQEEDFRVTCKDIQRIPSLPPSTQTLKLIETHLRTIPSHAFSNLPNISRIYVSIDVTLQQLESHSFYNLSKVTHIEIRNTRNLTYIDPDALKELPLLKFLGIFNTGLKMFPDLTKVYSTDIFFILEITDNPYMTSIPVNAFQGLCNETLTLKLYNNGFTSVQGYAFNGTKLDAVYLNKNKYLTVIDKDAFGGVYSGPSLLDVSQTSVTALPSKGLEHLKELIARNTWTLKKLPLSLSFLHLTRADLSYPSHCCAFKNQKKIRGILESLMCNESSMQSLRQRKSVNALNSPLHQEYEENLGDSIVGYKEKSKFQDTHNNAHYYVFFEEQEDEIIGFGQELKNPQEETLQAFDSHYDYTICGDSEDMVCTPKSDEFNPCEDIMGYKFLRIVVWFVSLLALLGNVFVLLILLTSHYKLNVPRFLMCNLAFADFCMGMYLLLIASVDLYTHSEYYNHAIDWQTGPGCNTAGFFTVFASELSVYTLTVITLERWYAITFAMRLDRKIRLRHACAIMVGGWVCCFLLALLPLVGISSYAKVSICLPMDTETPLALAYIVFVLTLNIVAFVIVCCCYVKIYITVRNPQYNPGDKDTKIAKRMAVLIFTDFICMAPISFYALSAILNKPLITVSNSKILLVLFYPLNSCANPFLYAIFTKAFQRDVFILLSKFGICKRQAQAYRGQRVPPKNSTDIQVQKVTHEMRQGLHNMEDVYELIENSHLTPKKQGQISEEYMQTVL
In short: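 TSHR-HEK293 cells were plated and held 18 h at 37C/5% CO2, then given compound plus Ro20-1724 and stimulated with TSH at 1.5 ng/mL final. After 30 min at room temperature, cAMP was detected with cAMP-d2/anti-cAMP-cryptate (1 h) by fluorescence.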

CCCCCCCCCCCCCCCCCl
activity change, negative = inhibition [1]: 30% [at 19 µM] (inactive)
activation [2]: 1.06% [at 19 µM] (inactive)
activity, negative = inhibition [3]: 9.46% [at 19 µM] (inactive)
activity change, negative = cytotoxicity [4]: 1.7% [at 19 µM] (inactive)
activity change, negative = cytotoxicity [5]: 3.21% [at 19 µM] (inactive)
activity change, negative = cytotoxicity [6]: 3.31% [at 19 µM] (inactive)
activation [7]: -0.0791% [at 19 µM] (inactive)
cAMP activity change [8]: 0.656% [at 18.9 µM, stronger effect = higher value] (inactive)
activity change, negative = cytotoxicity [9]: -1.56% [at 19 µM] (inactive)
Potency [10]: 3.84 µM (active)
activity change, negative = inhibition [11]: 4.71% [at 18.9 µM] (inactive)
activity change, negative = cytotoxicity [12]: -2.11% [at 18.9 µM] (inactive)
viability change, negative = cytotoxic [13]: 1.48% [at 15.8 µM] (inactive)
activity change, negative = cytotoxicity [14]: 1.73% [at 15.8 µM] (inactive)
activation [15]: 0.675% [at 15.8 µM] (inactive)
activity, negative = inhibition [16]: 3.5% [at 10.5 µM] (inactive)
activation [17]: -0.271% [at 11.8 µM] (inactive)

Cc1c2oc3c(C)ccc(C(=O)N[C@@H]4C(=O)N[C@H](C(C)C)C(=O)N5CCC[C@H]5C(=O)N(C)CC(=O)N(C)[C@@H](C(C)C)C(=O)O[C@@H]4C)c3nc-2c(C(=O)N[C@@H]2C(=O)N[C@H](C(C)C)C(=O)N3CCC[C@H]3C(=O)N(C)CC(=O)N(C)[C@@H](C(C)C)C(=O)O[C@@H]2C)c(N)c1=O (I: T[dV]P[Sar][NMeV] / II: T[dV]P[Sar][NMeV]; ester I:1-I:C, II:1-II:C; linker I:N-II:N via Actinocin(9to1))
Potency [1]: 2.1 nM (active)
outcome [2]: inactive
Potency [3]: 0.0266 µM (active)
Potency [4]: 10.6 µM (active)
Potency [5]: inactive
Potency [18]: inactive
Potency [6]: inactive
Potency [7]: inactive
Potency [9]: 26.6 µM (active) and 10.6 µM (active)
Potency [10]: inactive
Potency [11]: 26.6 nM (active) and 33.5 nM (active)
Potency [13]: inactive
Potency [14]: inactive
outcome [15]: inactive
Potency [16]: inactive

Nc1nc(=S)c2[nH]cnc2[nH]1
Potency [1]: 842 nM (active) and 545 nM (active) and 596 nM (active)
outcome [2]: inactive
Potency [3]: inactive
Potency [4]: inactive
Potency [5]: 3.06 µM (active) and 2.98 µM (active)
Potency [18]: inactive
Potency [7]: inactive
Potency [8]: inactive
Potency [9]: inactive
Potency [10]: inactive
Potency [11]: inactive
Potency [12]: inactive
Potency [19]: 4.73 µM (active)
Potency [13]: inactive
outcome [15]: inactive
Potency [16]: inactive

CC(=O)N[C@@H](CS)C(=O)O
Potency [1]: inactive
outcome [2]: inactive
Potency [3]: inactive
Potency [4]: inactive
Potency [5]: inactive
Potency [6]: inactive
Potency [7]: inactive
Potency [8]: inactive
Potency [20]: inactive
Potency [9]: inactive
Potency [10]: inactive
Potency [11]: inactive
Potency [12]: inactive
Potency [19]: inactive
Potency [13]: inactive
Potency [14]: inactive
outcome [15]: inactive

Cc1ccc(S(=O)(=O)Oc2ccc(N=Nc3ccc(-c4ccc(N=Nc5c(O)ccc6cc(S(=O)(=O)O)cc(S(=O)(=O)O)c56)c(C)c4)cc3C)cc2)cc1
Potency [1]: inactive
outcome [2]: inactive
Potency [3]: inactive
Potency [4]: 24.4 µM (active) and 17.8 µM (active)
Potency [5]: inactive
Potency [18]: inactive
Potency [6]: inactive
Potency [8]: inactive
Potency [20]: 61.4 µM (active)
Potency [9]: 27.4 µM (active) and 11.2 µM (active)
Potency [10]: inactive
Potency [12]: inactive
Potency [19]: inactive
Potency [13]: inactive
Potency [14]: inactive
outcome [15]: inactive

C=CS(=O)(=O)O
Potency [1]: inactive
outcome [2]: inactive
Potency [3]: inactive
Potency [4]: inactive
Potency [5]: inactive
Potency [6]: inactive
Potency [7]: inactive
Potency [8]: inactive
Potency [9]: inactive
Potency [10]: inactive
Potency [11]: inactive
Potency [12]: inactive
Potency [19]: inactive
Potency [13]: inactive
Potency [14]: inactive
outcome [15]: inactive
Potency [16]: inactive
Potency [17]: inactive

Cc1cccc(O)c1C
Potency [1]: inactive
outcome [2]: inactive
Potency [3]: inactive
Potency [4]: inactive
Potency [5]: inactive
Potency [6]: inactive
Potency [7]: inactive
Potency [8]: inactive
Potency [9]: inactive
Potency [10]: 24.2 µM (active) and inactive
Potency [11]: inactive
Potency [12]: inactive
Potency [19]: inactive
Potency [13]: inactive
Potency [14]: inactive
outcome [15]: inactive
Potency [16]: inactive
Potency [17]: inactive
